Activity calls are given as the source filed them.

In assay [1] the test system is Human papillomavirus type 1a protein E7 (residues 44-93). The assay is described as follows: HPV1a E7 fragment binders on microarrays, primary screen, biochemical, small-molecule microarray, residues 44-93, 635 nm fluorescence (AID 1108).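 Note: E7 fragment applied at 1 µg/mL in TBST for 1 h at 4 C; score combines spot fluorescence with its signal to noise ratio.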 The conditions noted are these: small-molecule microarray binding, fluorescence 635 nm; higher = more signal.
The nature of assay [2]: modulators of HCV replicon luciferase signal, primary screen, HCV replication inhibitor project, Huh7 cells, luciferase reporter (AID 1109).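 Note: huh7 hepatoma cells harbouring a luciferase neomycin HCV replicon reporter; luciferase luminescence as measure of HCV replicon replication; test concentration not given here.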 The settings on record: 48 h, higher = more signal. On the technique in general: Replicon systems follow genome replication, usually without infectious particles.
For assay [3], the target named is Left-right determination factor 2 (Homo sapiens) (UniProt O00292). In words: LEFTY2 binders on small-molecule microarrays, primary screen, biochemical, small-molecule microarray, 635 nm fluorescence scan (AID 1110). The settings on record: LEFTY2 binding, higher = more signal.
Assay [4] concerns the target Calmodulin-1 (Homo sapiens) (UniProt P0DP23). In words: CALM1 binders on microarrays, EGTA buffer, profiling panel, biochemical, small-molecule microarray, Cy5-labelled CALM1 (AID 1111).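 Note: labelled calmodulin applied in Tris saline Tween buffer holding calcium plus EGTA and DTT.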 The conditions noted are these: Cy5-CALM1 binding fluorescence, higher = more signal.
Assay [5] has the same target. In words: calcium-bound CALM1 binders on microarrays, profiling panel, artefact control for SMM control-protein annotation, biochemical, small-molecule microarray, Cy5-labelled CALM1, plus calcium (AID 1112).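 Note: score merges spot fluorescence with signal to noise from triplicate slides.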 The conditions noted are these: Cy5-CALM1 binding fluorescence, higher = more signal.
Assay [6] in a line: small-molecule microarray binders of probe aWnt5a, primary screen, biochemical, biotinylated probe, 635/667 nm fluorescence (AID 1113).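 Note: score merges 667 nm fluorescence intensity with signal-to-noise per printed feature.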 The settings on record: higher = more signal.
A short description of assay [7]: small-molecule microarray binders of probe aShh, primary screen, biochemical, biotinylated probe, 635/667 nm fluorescence (AID 1114).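 Note: probe is biotin-labelled aShh protein from a stem cell growth factor screen; measures binding of labelled protein to compounds printed on the slide; score merges feature fluorescence at 667 nm with signal-to-noise.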 The settings on record: higher = more signal.
Assay [8] can be described thus: small-molecule microarray binders of probe aNog, primary screen, biochemical, biotinylated probe, 635/667 nm fluorescence (AID 1115).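 Note: probe is biotinylated aNog protein used at 0.15 µg/mL for 1 h at 4 C; z-score combines 667 nm fluorescence of each spot with its signal to noise.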 The settings on record: higher = more signal.
Assay [9] concerns the target Torsin-1A-interacting protein 1 (Homo sapiens) (UniProt Q5JTV8). In words: LAP1 binders from COS7 cell lysate, primary screen, small-molecule microarray, 635/667 nm fluorescence (AID 1116). The conditions noted are these: COS7-hLAP1 lysate binding, 635 nm fluorescence, higher = more signal.
Assay [10] deals with Alpha-bungarotoxin (Bungarus multicinctus) (UniProt P60615). The assay is described as follows: alpha-bungarotoxin binders on microarray, profiling panel, artefact control for SMM control protein annotation, biochemical, small-molecule microarray, Alexa647 label, 635/667 nm fluorescence (AID 1117). The settings on record: alpha-BTX-A647 binding fluorescence, higher = more signal.

A further assay has as its target Albumin (Bos taurus) (UniProt P02769). The assay is described as follows: bovine serum albumin binders on microarray, profiling panel, artefact control for SMM control protein annotation, biochemical, small-molecule microarray, Alexa647 label, 635/667 nm fluorescence (AID 1118).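 Note: score merges 667 nm emission intensity and signal-to-noise per printed compound spot.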 The conditions noted are these: BSA-A647 binding, fluorescence 635 nm, higher = more signal.

Assay [11] is described as follows: small-molecule microarray binders of probe aXIP, primary screen, biochemical, NeuroSMM set, 635/667 nm fluorescence (AID 1119).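 Note: probe is the protein aXip251-270 applied at 1 µg/mL to compound-printed slides; binding of probe to printed compounds measured as 667 nm fluorescence plus signal to noise.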 The conditions noted are these: higher = more signal, called active from +8 up or from −8 down.
Assay [12] in a line: small-molecule binders of probe aNOTCH3, primary screen, biochemical, small-molecule microarray, 635/667 nm fluorescence (AID 1120).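 Note: probe is a biotin-tagged antibody raised against NOTCH3 rather than NOTCH3 protein; score merges spot fluorescence near 667 nm with spot signal to noise.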 The conditions noted are these: higher = more signal.
Assay [13] in a line: small-molecule binders of probe aNOTCH2, primary screen, biochemical, small-molecule microarray, 635/667 nm fluorescence (AID 1121).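 Note: score merges feature fluorescence read at 667 nm with its signal to noise.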 The conditions noted are these: higher = more signal.
Assay [14] has as its target Carbonic anhydrase 2 (Homo sapiens) (UniProt P00918). In words: CAII small-molecule binders, profiling panel, biochemical, small-molecule microarray, Alexa647-labelled CAII (AID 1122). The conditions noted are these: CAII-A647 binding fluorescence, higher = more signal.
Assay [15] can be described thus: COS7 lysate on small-molecule microarray, probe aHis, 635 nm (AID 1123).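 Note: z-score combines 667nm fluorescence intensity with signal-to-noise per printed compound spot.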 The settings on record: COS7 cell lysate, fluorescence, higher = more signal.
A short description of assay [16]: compound binding in COS7 lysate, probe aLAP1, primary screen, cell lysate, small-molecule microarray (AID 1124).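 Note: lysate comes from COS7 cells expressing LAP1 and is applied at 0.3 µg/mL; score merges spot fluorescence near 667 nm with signal-to-noise over triplicate slides.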 The conditions noted are these: probe aLAP1, fluorescence, higher = more signal.
Another assay concerns Sam68 (KHDRBS1). The assay is described as follows: Sam68 small-molecule binders, primary screen, biochemical, small-molecule microarray, 635 nm fluorescence (AID 1125).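 Note: score merges 667 nm channel intensity with signal to noise over triplicate slides.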 The conditions noted are these: small-molecule microarray binding, higher = more signal.
The test system of assay [17] is Chordin-like protein 2 (CHRDL2). In words: CHRDL2 small-molecule binders, primary screen, biochemical, small-molecule microarray, 635 nm fluorescence (AID 1126).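 Note: printed compound slides probed with Chrdl2 protein at 4 µg/mL for 1 h at 4 C; score merges 667 nm emission intensity with signal to noise over three replicate slides.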 The conditions noted are these: small-molecule microarray binding, fluorescence 635 nm; higher = more signal.
Assay [18] concerns the target Concanavalin-A (Canavalia ensiformis) (UniProt P02866). The assay is described as follows: ConA small-molecule binders, primary screen, artefact control for SMM control protein annotation, biochemical, small-molecule microarray, Alexa647 label, 635 nm (AID 1127).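 Note: z combines 667 nm emission intensity with signal-to-noise across three replicate slides.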 The conditions noted are these: ConA-A647 binding fluorescence, higher = more signal.

Sequence of Left-right determination factor 2 (Homo sapiens) (O00292 whole entry, looked up): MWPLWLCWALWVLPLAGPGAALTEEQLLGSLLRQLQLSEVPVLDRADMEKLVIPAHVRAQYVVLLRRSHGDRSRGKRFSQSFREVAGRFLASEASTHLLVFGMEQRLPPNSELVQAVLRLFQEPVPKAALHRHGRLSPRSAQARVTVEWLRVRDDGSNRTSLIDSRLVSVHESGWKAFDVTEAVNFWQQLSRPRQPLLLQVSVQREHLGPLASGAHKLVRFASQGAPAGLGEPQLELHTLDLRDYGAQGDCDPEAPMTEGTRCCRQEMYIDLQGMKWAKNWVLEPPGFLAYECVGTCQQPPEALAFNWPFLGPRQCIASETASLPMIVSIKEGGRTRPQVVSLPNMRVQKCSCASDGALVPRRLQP
Sequence of Torsin-1A-interacting protein 1 (Homo sapiens) (Q5JTV8 whole entry, looked up): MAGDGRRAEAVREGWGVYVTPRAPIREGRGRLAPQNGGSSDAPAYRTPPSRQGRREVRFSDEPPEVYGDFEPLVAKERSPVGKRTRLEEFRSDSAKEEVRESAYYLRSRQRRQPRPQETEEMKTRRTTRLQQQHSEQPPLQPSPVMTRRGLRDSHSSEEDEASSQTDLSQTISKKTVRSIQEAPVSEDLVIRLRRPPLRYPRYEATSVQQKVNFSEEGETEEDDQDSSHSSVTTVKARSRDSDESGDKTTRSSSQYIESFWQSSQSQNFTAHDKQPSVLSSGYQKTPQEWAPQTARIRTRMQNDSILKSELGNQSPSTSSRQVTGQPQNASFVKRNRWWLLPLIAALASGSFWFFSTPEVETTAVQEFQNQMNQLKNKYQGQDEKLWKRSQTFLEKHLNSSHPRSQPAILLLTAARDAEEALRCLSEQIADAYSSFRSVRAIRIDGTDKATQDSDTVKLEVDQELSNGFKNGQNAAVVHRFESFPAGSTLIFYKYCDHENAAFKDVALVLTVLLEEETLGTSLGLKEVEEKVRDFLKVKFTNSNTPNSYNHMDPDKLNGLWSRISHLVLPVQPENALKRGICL
Sequence of Albumin (Bos taurus) (P02769 whole entry, looked up): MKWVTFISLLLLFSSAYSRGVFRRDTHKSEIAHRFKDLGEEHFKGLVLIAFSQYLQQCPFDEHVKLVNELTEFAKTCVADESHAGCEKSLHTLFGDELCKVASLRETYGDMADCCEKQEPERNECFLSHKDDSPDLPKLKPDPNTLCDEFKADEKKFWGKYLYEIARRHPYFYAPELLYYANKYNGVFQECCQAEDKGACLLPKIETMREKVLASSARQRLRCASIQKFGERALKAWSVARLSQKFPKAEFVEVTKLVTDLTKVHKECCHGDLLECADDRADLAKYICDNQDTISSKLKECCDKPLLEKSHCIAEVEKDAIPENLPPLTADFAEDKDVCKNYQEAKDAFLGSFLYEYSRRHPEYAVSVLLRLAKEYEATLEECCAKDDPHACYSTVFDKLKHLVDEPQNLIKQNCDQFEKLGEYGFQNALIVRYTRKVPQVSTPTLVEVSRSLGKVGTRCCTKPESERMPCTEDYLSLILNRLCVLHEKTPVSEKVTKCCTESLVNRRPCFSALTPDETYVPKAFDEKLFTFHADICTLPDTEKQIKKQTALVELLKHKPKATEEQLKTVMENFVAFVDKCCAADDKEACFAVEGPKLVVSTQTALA
Sequence of Alpha-bungarotoxin (Bungarus multicinctus) (P60615 whole entry, looked up): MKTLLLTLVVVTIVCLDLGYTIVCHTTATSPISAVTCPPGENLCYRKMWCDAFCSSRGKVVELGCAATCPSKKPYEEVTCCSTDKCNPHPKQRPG
Sequence of Concanavalin-A (Canavalia ensiformis) (P02866 whole entry, looked up): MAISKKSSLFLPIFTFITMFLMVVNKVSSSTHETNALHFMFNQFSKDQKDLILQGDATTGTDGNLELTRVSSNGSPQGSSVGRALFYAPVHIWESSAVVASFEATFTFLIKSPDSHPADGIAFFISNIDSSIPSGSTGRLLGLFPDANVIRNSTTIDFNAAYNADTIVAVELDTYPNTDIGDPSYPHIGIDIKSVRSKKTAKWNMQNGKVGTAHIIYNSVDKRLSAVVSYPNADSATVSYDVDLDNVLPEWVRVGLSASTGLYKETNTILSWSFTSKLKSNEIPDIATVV

Regarding `O=C1OCC=C[C@H]2OC34C=CCN(CCN5CCOCC5)C(=O)[C@H]3N(CCO)C(=O)[C@@H]4[C@@H]12` (stereo not given in full), the composite z-score in assay [1] was 0.259; in assay [3], -0.0919; in assay [4], -0.571; in assay [5], -0.932; in [6] it was -0.223; in assay [7], -0.321. Besides, the composite z-score was -0.384 in [8]; 0.0486 in [9]; -0.283 in assay [10]; -0.263 in the assay with Albumin (Bos taurus); -0.0221 in assay [12]; -0.208 in assay [13]. Besides, the composite z-score in [14] is 0.764; in [15], -0.214; in [16], -0.194; in the assay on Sam68 (KHDRBS1), 0.457; in [17], 0.0881; in assay [18] it was 0.575. In [2], this compound came in with a z-score of 0.289. The composite Z-score in assay [11] is 0.198 (inactive).

On to `C=CCNC(=O)[C@H]1[C@@H]2C(=O)O[C@@H](c3ccccc3)[C@@H](c3ccccc3)N2[C@@H](c2ccc(OCCO)cc2)[C@]12C(=O)Nc1ccc(C#CCC(C(=O)OC)C(=O)OC)cc12`, for which the composite z-score is 0.694 in assay [1]; 1.37 in [3]; 0.832 in assay [4]; 0.478 in assay [5]; 0.0805 in assay [6]; -0.254 in assay [7]. For the same compound, the composite z-score was -0.126 in assay [8]; 0.357 in [9]; 1.34 in assay [10]; 0.629 with Albumin (Bos taurus); 0.116 in [12]; 0.0022 in [13]. The composite z-score in [14] is 0.328; in [15] it was 1.92; in [16], 0.979; in the assay with Sam68 (KHDRBS1) it was 1.3; in assay [17] it was 1.24; in assay [18], 1.12. In addition, the z-score in assay [2] is -2.22. Further, the composite Z-score in assay [11] was 0.612 (inactive).

On to `CCCCC(=C=CC[C@@H](O)c1cccc(OCCO)c1)C[C@@H](O)c1ccccn1`, for which the composite z-score in assay [1] was 1.35; in assay [3], 0.229; in assay [4] it was 1.16; in assay [5] it was -0.946; in assay [6], -0.0735; in [7], -0.0553. In addition, the composite z-score in assay [8] was 0.144; in assay [9] it was 1.25; in assay [10], 1.16; with Albumin (Bos taurus) it was 0.416; in assay [12], -0.0881; in assay [13] it was -0.172. For the same compound, the composite z-score in assay [14] stood at 0.7; in assay [15], 0.617; in [16], 0.651; in the assay with Sam68 (KHDRBS1) it was 1.29; in assay [17] it was 0.263; in [18] it was 0.664. For the same compound, the z-score in assay [2] is -0.617. In [11], the composite Z-score is 0.216 (inactive).

For the compound `O=C(NCc1ccccc1)[C@@H]1c2ccccc2C(=O)N(C2Cc3ccccc3C2)[C@H]1c1ccc(CO)cc1`, the composite z-score was -0.146 in [1]; -0.322 in assay [3]; 0.158 in [4]; 0.229 in assay [5]; -0.101 in assay [6]; 0.194 in assay [7]. Besides, the composite z-score in assay [8] is 1.13; in assay [9] it was 0.628; in [10] it was 1.22; with Albumin (Bos taurus) it was 0.0732; in assay [12], 0.0711; in assay [13] it was -0.0249. Besides, the composite z-score in [14] is 0.767; in assay [15], 1.35; in assay [16], 0.0541; in the assay with Sam68 (KHDRBS1), 0.958; in assay [17], -0.357; in assay [18] it was 0.899. In assay [2], this compound registered a z-score of -0.51. The composite Z-score in assay [11] is 0.0702 (inactive).

In the case of `O=C(NC1CC1)[C@@H]1c2ccccc2C(=O)N(C2Cc3ccccc3C2)[C@H]1c1ccc(CO)cc1`, the composite z-score was 1.32 in [1]; 0.716 in assay [3]; -0.199 in assay [4]; -0.253 in assay [5]; -0.0512 in assay [6]; -0.457 in assay [7]. Also, the composite z-score was -0.608 in assay [8]; 0.599 in assay [9]; 0.154 in assay [10]; 0.378 with Albumin (Bos taurus); -0.0166 in assay [12]; 0.0386 in [13]. The composite z-score in assay [14] was found to be 0.608; in assay [15], 1.41; in assay [16], 0.237; in the assay on Sam68 (KHDRBS1) it was 1.24; in [17], 0.847; in assay [18] it was 0.918. For the same compound, the z-score in assay [2] is -0.865. Besides, the composite Z-score in assay [11] was -0.358 (inactive).

In the case of `CO[C@H]1O[C@H](CO)[C@@H](OC(=O)Nc2ccccc2-c2ccccc2)[C@H](OC(=O)Nc2ccccc2-c2ccccc2)[C@@H]1OC(=O)Nc1ccccc1-c1ccccc1`, the composite z-score in assay [1] is 0.538; in [3], 0.292; in assay [4], 1.74; in assay [5], 0.459; in assay [6], -0.0196; in assay [7] it was -0.0769. The composite z-score in assay [8] is 0.799; in [9], 0.146; in [10], 0.818; in the assay with Albumin (Bos taurus), 0.926; in [12], 0.0904; in assay [13], -0.0513. Also, the composite z-score in [14] came out at 0.374; in assay [15] it was 2.18; in [16], 0.75; with Sam68 (KHDRBS1), 1.29; in assay [17], 0.332; in assay [18], 1.17. This compound also registered a z-score in assay [2] of -1.77. In [11], the composite Z-score was 0.523 (inactive).
